Screen size: about 320,000 compounds; about 1,000 (0.31%) were called active. The sample as a whole holds a higher share of actives than the screen did. Unmarked numbers belong to inactive results.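 How the source made its calls: active means activation above the mean of all tested compounds plus 3 SD, cutoff set per screening run (cut at about 20% in these data); inactive means the rest.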
The compounds below were run against Oxytocin receptor (Homo sapiens) (UniProt P30559) (assay: human OXTR agonists, primary screen, fluorescence, CHO-OTR cells, Fluo-8 calcium (AID 2435;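 further: peak over basal fluorescence ratio from a 100 s FLIPR kinetic read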)). Conditions: Fluo-8 calcium fluorescence, at 3 µM, stronger effect = higher value, normalized: DMSO 0%, oxytocin 100%.
Chain of Oxytocin receptor (Homo sapiens) (P30559 whole entry, looked up): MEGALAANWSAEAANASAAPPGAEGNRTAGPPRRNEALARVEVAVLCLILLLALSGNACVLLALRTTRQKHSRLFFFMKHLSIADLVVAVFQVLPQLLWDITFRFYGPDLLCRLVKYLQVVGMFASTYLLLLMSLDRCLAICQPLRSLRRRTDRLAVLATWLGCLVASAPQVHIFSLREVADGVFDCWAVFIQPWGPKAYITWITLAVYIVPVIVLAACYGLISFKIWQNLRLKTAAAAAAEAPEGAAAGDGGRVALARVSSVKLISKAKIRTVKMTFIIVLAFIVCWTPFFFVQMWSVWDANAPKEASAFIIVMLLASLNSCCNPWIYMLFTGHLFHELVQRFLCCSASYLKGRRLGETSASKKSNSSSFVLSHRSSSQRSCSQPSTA

Row | SMILES | activation
1 | Fc1ccc(NC(=S)N2CCc3[nH]c4ccccc4c3C2)cc1 | 4.05%
2 | CC1CCc2[nH]c3ccc(C(=O)N(C)CC(=O)Nc4cccc(F)c4)cc3c2C1 (stereo not given) | 2.82%
3 | CC(=O)Nc1ccc(S(=O)(=O)N(C)c2ccc(OCC(=O)OCC(=O)N3CCCCC3)cc2)cc1 | 0.24%
4 | CCOc1ccc(N(C(=O)c2snc(C(N)=O)c2N)C(C(=O)NCC2CCCO2)c2c[nH]c3ccccc23)cc1 (stereo not given) | 1.87%
5 | OCCCC1CCCCN1Cc1nc(Cc2ccccc2Cl)no1 (stereo not given) | 1.04%
6 | COc1ccc(C(=O)NNC(=S)NC(=O)c2ccccc2)cc1 | 55% (active)
7 | Cc1cc(S(=O)(=O)c2cc3ccc(O)c(C)c3oc2=O)ccc1F | 20.6% (active)
8 | Cc1cccn2c(=O)c(/C=C(\C#N)C(N)=O)c(N3CCCCCC3)nc12 | -2.52%
9 | CCCCOc1ccc(CON(C(C)=O)C(C)=O)cc1Cl | -0.28%
10 | O=S(=O)(NCCOc1cccc2cccnc12)c1ccc(F)cc1 | 3.57%
11 | COc1ccc(C(=O)NNC(=O)c2cc(C)[nH]n2)cc1 | -1.68%
12 | O=C(NCCC1CCCCN1S(=O)(=O)c1ccc(Cl)cc1)C(=O)NCc1ccco1 (stereo not given) | -1.1%
13 | Cc1ccc(CNC(=O)c2c(-c3ccccc3)noc2C)cc1 | -1.84%
14 | COC(=O)CN(c1nc(C)c(Cl)c(OC)n1)S(=O)(=O)c1ccc(C)cc1 | -1.64%
15 | CCOC(=O)Cn1c(-c2cccnc2Cl)nc2ccccc21 | 0.33%
16 | CCN(CC)c1ccc(C(=O)Nn2c(C)nc3ccccc3c2=O)cc1 | 3.66%
17 | CCNc1ccc(C(=O)OCC(=O)N2c3ccccc3NC(=O)C2(C)C)cc1[N+](=O)[O-] | -1.03%
18 | Cc1nn(C)cc1C(=O)c1ccccc1 | -1.25%
19 | CN(CC(=O)NCc1ccc(Cl)cc1)S(=O)(=O)c1cccs1 | 0.76%
20 | NC(=O)C1=C[C@@H](c2csc3ccccc23)C[C@@H](OCc2ccc(CO)cc2)O1 | 5%
21 | Cc1cc(N2C(=O)C(O)=C(C(=O)c3ccc(C)o3)C2c2ccc(OCc3ccccc3)cc2)no1 (stereo not given) | 0.01%
22 | CCc1ccc2c(c1)C1(NN=C(c3ccccc3)S1)C(=O)N2 (stereo not given) | -1.26%
23 | COc1cc(OC)c2ccc(=O)oc2c1C(CCN1CCN(c2ccccc2)CC1)c1ccc2c(c1)OCO2 (stereo not given) | -1.49%

Row | SMILES | activation
24 | CCOc1ccc(Cn2nnc(C(=O)Nc3ccc(OC)cc3OC)c2N)cc1 | 25.1% (active)
25 | CCCC(O)(c1ccc(OC)cc1)C(CN(C)C)c1ccccc1 (stereo not given) | 1.32%
26 | O=c1[nH][nH]c(C(F)(F)F)c1C=NCc1ccccc1Cl | 1.38%
27 | CCOC(=O)/C=c1\s/c(=C\c2ccc(C#N)cc2)c(=O)n1CC(=O)Nc1cccc(C)c1C | 0.18%
28 | COc1cc(OC)c(-n2cc(-c3ccc(Cl)cc3)[nH]c2=O)cc1Cl | 42.2% (active)
29 | COc1ccc([N+](=O)[O-])cc1NCC(=O)c1ccc(C)cc1 | -1.36%
30 | Cc1nc(C(=O)Nc2ccc(Cl)cc2)sc1C1(C)CC(c2ccccc2)=NO1 (stereo not given) | 0.47%
31 | Cc1ccc(-n2ncc3c(Nc4cccc(C(=O)O)c4)ncnc32)cc1 | -1.04%
32 | Cn1c(C(=O)OC(C(=O)NC2CCCCC2)c2ccccn2)cc2sccc21 (stereo not given) | -2.18%
33 | Nc1c(C(=O)c2cccs2)sc2nsc(SCCN3CCCCC3)c12 | 50.2% (active)
34 | Cc1ccc2c(c1)N(CC(=O)N1CCC(C)CC1)C(=O)c1cccnc1O2 | 1.7%
35 | CCNC(=S)NNC(=O)Cc1ccccc1 | 1.03%
36 | CCN(CC)CCCNC(=O)CCc1ccccc1 | -0.47%
37 | CC(/C=C/c1ccccc1)=N\NC(=O)C1CC1(C)c1ccccc1 (stereo not given) | -2.09%
38 | O=C(NNC(=S)NC(=O)c1cn(-c2ccccc2)nc1-c1ccccc1)c1ccncc1 | 21.2% (active)
39 | CN(C)c1ccc(/C=C2\NC(=S)N(Cc3ccccc3)C2=O)cc1 | 51.8% (active)
40 | Cc1ccc(CNC(=O)c2cccc3c2C(=O)c2ccc(N4CCC(C)CC4)cc2S3(=O)=O)cc1 | 40.5% (active)
41 | COc1ccc(S(=O)(=O)N(C)CC(=O)N2CCCC2)cc1 | 1.27%
42 | CC(C)(c1ccccc1)c1ccc(OCCN2CCCC2)cc1 | 16%
43 | CC(Oc1ccc2ccccc2c1)C(=O)NNC(=S)NC(=O)c1ccco1 (stereo not given) | 33.9% (active)
44 | CC(O)CNCCOc1cccc(Oc2ccccc2)c1 (stereo not given) | 2.15%
45 | O=C(CSc1nc2[nH]ncc2c(=O)[nH]1)Nc1ccc(F)cc1 | 0.71%

From PubChem BioAssay AID2435 (The Scripps Research Institute Molecular Screening Center, 2010)
